The source of these data is the supplement of paper PMC10849652.

Common to all, as to test: log2 fold change, soluble protein after heating vs DMSO (PISA); higher = thermal stabilisation; K562 lysate, 10 uM; active = over 0.2 and 3.5 SD of the protein, either way, in both replicates (recomputed)
Compound in assay [1]: CCCS(=O)(=O)Nc1ccc(F)c(C(=O)c2c[nH]c3ncc(-c4ccc(Cl)cc4)cc23)c1F [vemurafenib]
The method in brief: (§1)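 Soluble protein was defined as the supernatant remaining after 21,000xg for 90 min, following pooling of heated aliquots and adjustment to 0.5% NP-40 at 4°C. Before that, crude K562 extract at 1 mg/mL protein in PBS pH 7.4 with 1 mM MgCl2 was treated with 10 μM compound for 30 min and heated for 3 min across 48°C-58°C. Quantification used TMTpro 16plex LC-MS/MS with channel sums equalised, and values are log-two fold changes in thermal stability relative to solvent controls from duplicates.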

Compound in assay [2]: CCCS(=O)(=O)Nc1ccc(F)c(C(=O)c2c[nH]c3ncc(Cl)cc23)c1F
The method in brief: as §1

Compound in assay [3]: CCN(CCCOc1ccc2c(Nc3cc(CC(=O)Nc4cccc(F)c4)[nH]n3)ncnc2c1)CCOP(=O)(O)O [barasertib]
The method in brief: as §1

Compound in assay [4]: CC[C@@H]1C(=O)N(C)c2cnc(Nc3ccc(C(=O)N[C@H]4CC[C@H](N5CCN(CC6CC6)CC5)CC4)cc3OC)nc2N1C(C)C [volasertib]
The procedure, abridged: as §1

Compound in assay [5]: CCn1c(C(=O)N(C2CC2)C2CC2)cc2c3c(ncn3C)c(Nc3cc(C)n(C)n3)nc21
The procedure, abridged:
as §1

Compound in assay [6]: CCn1cc(-c2ccnc3[nH]c(-c4cccc(CN(C)C)c4)cc23)c(-c2ccc(NC(=O)N(C)C)cc2)n1
The method in brief: as §1

Compound in assay [7]: CN1CCC(CNc2ccc3ncc(-c4cccc(OC(F)(F)F)c4)n3n2)CC1
The method in brief:
as §1

Compound in assay [8]: CN1CCN(CCOc2cc(OC3CCOCC3)c3c(Nc4c(Cl)ccc5c4OCO5)ncnc3c2)CC1 [saracatinib]
The procedure, abridged: as §1

Compound in assay [9]: CN1CCN(c2nc(C3=C(c4c[nH]c5ccccc45)C(=O)NC3=O)c3ccccc3n2)CC1 [sotrastaurin]
The procedure, abridged: as §1

Compound in assay [10]: CC[C@@H]1C(=O)N(C)c2cnc(Nc3ccc(C(=O)NC4CCN(C)CC4)cc3OC)nc2N1C1CCCC1
The method in brief:
as §1

Of roughly 8,800 targets only a part is listed; those with a hit were picked by preference. About 0.5% of all pairs of compound and target were hits. A number with no mark means an inactive call.

Sequence of UniProt P28328 (P28328 whole entry, looked up): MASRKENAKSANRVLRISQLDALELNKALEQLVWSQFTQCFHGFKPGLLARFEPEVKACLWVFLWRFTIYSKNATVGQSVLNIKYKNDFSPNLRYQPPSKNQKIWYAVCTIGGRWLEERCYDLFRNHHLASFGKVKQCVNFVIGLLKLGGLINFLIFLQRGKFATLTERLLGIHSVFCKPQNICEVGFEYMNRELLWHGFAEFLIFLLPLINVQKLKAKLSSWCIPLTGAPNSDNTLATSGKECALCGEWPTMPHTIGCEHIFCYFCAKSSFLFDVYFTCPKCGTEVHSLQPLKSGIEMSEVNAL
Sequence of UniProt Q4G0T1 (Q4G0T1 whole entry, looked up): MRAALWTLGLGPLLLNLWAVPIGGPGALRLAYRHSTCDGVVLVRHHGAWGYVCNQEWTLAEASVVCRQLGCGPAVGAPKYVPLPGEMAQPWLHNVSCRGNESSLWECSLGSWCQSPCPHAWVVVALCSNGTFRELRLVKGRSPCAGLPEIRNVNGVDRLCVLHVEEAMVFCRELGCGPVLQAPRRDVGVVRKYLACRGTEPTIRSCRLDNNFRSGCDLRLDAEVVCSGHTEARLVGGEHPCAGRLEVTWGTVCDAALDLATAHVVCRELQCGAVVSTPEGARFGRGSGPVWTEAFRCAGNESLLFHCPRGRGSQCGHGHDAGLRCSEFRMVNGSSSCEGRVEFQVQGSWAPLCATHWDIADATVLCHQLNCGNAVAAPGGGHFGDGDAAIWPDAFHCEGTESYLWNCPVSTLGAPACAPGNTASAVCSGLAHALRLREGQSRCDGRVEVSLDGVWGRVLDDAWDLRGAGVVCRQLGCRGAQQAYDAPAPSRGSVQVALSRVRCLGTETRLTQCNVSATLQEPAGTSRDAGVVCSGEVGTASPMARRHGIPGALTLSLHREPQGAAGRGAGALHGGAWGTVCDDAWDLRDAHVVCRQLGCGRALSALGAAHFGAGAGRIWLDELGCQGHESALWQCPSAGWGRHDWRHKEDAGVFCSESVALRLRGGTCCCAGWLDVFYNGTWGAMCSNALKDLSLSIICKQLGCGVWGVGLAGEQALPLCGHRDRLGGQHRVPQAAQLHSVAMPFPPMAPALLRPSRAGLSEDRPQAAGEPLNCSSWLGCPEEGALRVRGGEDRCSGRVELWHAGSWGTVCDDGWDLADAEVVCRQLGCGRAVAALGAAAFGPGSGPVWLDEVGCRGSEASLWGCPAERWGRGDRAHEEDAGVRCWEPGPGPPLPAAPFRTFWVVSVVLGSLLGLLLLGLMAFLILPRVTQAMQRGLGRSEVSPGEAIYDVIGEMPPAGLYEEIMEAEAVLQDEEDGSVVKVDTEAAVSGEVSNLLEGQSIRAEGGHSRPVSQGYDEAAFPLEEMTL
Sequence of UniProt P48736 (P48736 whole entry, looked up): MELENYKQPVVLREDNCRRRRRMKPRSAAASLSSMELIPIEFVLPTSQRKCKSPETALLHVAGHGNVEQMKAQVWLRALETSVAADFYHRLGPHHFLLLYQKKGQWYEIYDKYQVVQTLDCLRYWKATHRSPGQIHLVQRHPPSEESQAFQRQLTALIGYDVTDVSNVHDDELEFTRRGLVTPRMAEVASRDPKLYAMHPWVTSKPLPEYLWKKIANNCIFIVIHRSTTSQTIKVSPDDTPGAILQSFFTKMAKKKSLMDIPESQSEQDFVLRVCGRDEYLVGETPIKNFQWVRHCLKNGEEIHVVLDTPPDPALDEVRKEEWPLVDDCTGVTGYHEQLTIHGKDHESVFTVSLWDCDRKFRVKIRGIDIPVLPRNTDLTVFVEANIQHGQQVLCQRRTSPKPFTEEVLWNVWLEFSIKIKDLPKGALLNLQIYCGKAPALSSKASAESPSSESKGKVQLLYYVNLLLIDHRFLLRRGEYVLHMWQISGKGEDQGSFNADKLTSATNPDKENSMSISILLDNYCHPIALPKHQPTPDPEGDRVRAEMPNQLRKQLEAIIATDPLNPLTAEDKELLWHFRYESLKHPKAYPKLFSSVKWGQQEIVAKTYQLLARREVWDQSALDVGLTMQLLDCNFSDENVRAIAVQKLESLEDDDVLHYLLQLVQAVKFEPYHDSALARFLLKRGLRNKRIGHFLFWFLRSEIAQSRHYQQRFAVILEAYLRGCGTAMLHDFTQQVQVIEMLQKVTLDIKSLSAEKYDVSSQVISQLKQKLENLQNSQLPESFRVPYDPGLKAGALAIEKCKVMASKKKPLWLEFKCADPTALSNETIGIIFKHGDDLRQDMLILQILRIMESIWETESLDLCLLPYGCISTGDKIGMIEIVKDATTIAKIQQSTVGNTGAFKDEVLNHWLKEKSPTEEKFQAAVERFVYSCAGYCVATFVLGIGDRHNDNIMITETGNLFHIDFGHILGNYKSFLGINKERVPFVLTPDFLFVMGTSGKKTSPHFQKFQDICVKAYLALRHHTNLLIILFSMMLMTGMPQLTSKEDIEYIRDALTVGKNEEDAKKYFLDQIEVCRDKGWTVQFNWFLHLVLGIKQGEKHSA
Sequence of UniProt Q05397 (Q05397 whole entry, looked up): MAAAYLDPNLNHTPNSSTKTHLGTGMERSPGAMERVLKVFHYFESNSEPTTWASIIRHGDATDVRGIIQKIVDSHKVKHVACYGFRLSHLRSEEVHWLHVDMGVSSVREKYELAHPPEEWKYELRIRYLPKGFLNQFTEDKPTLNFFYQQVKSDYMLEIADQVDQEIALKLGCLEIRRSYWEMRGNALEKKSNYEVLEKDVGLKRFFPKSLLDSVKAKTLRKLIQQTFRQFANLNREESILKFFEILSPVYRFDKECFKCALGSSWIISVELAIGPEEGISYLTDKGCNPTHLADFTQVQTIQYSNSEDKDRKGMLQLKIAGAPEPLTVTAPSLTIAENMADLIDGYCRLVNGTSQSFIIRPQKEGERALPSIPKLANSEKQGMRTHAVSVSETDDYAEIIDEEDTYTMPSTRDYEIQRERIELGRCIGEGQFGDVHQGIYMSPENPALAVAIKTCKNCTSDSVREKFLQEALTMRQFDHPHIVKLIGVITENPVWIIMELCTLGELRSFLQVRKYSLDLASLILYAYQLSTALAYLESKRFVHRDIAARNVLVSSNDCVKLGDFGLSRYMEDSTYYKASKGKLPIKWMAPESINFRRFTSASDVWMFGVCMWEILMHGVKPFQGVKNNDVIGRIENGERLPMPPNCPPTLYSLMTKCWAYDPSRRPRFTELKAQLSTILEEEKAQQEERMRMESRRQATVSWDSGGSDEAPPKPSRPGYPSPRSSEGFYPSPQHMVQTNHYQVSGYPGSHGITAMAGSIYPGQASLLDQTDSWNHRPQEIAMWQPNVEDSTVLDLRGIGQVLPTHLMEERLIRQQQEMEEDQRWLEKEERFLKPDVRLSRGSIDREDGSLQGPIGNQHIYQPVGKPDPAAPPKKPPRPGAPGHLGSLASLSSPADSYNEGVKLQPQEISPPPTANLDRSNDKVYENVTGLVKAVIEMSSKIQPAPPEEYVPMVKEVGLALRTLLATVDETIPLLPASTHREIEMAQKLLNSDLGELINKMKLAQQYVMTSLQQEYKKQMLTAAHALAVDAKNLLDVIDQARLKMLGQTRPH
Sequence of UniProt Q9BSG0 (Q9BSG0 whole entry, looked up): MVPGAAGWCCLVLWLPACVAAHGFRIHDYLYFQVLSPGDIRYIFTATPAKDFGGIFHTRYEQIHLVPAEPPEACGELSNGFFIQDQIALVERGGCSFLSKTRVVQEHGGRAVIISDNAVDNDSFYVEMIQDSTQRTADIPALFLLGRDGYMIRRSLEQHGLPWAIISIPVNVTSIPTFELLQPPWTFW
Sequence of UniProt O60927 (O60927 whole entry, looked up): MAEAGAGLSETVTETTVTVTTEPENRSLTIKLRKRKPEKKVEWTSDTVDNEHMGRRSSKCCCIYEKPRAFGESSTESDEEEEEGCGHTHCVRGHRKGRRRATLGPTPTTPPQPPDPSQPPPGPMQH
Sequence of UniProt Q15004 (Q15004 whole entry, looked up): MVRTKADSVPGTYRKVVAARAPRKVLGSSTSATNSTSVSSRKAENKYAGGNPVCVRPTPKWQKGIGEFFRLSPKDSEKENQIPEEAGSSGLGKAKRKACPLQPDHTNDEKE
Sequence of UniProt Q9Y570 (Q9Y570 whole entry, looked up): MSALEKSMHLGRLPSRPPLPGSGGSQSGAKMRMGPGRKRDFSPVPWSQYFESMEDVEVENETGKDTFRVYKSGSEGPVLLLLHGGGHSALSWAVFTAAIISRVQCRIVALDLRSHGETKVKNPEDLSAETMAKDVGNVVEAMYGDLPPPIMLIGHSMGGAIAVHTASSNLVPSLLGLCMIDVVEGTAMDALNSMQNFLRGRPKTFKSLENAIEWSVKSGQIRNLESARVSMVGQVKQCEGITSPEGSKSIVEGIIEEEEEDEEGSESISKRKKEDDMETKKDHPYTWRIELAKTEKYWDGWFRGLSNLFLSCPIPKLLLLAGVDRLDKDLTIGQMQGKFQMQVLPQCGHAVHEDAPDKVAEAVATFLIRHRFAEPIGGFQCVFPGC
Sequence of UniProt P53350 (P53350 whole entry, looked up): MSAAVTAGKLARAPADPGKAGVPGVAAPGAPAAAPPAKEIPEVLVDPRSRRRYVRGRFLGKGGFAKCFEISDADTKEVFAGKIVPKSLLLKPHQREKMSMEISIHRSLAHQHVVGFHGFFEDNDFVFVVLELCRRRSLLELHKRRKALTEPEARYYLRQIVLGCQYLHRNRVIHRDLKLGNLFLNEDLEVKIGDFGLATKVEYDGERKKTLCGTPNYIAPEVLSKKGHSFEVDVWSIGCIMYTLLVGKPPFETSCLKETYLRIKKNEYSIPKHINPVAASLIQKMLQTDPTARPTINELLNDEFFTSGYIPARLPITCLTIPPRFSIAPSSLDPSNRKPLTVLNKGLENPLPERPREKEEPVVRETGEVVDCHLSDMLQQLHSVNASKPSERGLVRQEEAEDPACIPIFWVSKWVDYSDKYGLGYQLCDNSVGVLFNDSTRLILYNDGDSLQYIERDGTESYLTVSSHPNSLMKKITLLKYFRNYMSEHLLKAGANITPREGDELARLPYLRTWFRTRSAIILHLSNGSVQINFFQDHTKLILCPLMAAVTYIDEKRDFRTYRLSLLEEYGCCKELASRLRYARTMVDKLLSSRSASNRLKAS

For the target PLK1 (UniProt P53350), the log2 fold change is 0.053 in [1]; -0.009 in assay [2]; 0.003 in [3]; -0.009 in [4]; 0.014 in assay [5]; 0.165 in assay [6]. Also, the results for the log2 fold change in [7], in assay [8] and in assay [9] were -0.279, 0.021 and -0.335 (active), respectively.

As to PRRG1 (UniProt O14668), the log2 fold change in [5] was 0.052.

PIK3CG (UniProt P48736): the log2 fold change in [1] is 0.028; in assay [3], 0.046; in assay [10] it was 0.004; in [5] it was 0.006; in assay [6] it was -0.276 (active); in assay [7] it was 0.289 (active). Moreover, the log2 fold change in [8] is 0.028; in [9] it was 0.051.

Regarding PCLAF (UniProt Q15004), the log2 fold change is -0.016 in assay [1]; -0.068 in [3]; 0.057 in assay [10]; -0.033 in assay [5]; -0.067 in assay [6]; 0.121 in [7]. The log2 fold change in assay [8] is -0.013; in assay [9] it was 0.011.

With PRADC1 (UniProt Q9BSG0), the log2 fold change in assay [2] was 0.011; in assay [3], -0.509 (active); in assay [4], 0.074; in assay [5], -0.05; in assay [6], 0.057; in [7], 0.101. Besides, the log2 fold change in [8] was 0.054; in [9], -0.015.

With PFN1 (UniProt I3L3D5), the log2 fold change in [2] was -0.142; in assay [3] it was 0.241; in assay [10] it was -0.01; in [4], -0.107; in [5] it was -0.067; in assay [6], 0.924 (active). The log2 fold change in assay [7] is -0.135.

With PHGDH, A0A286YFE1, the log2 fold change was 0.158 in [2], 0.364 in assay [3], 0.083 in assay [4] and -0.318 in [8].

Consider PCBP2 (UniProt F8VRH0), for which the log2 fold change was -0.035 in [2]; -0.058 in assay [4]; -0.138 in [5]; -0.033 in [6]; -0.047 in assay [7]; -0.066 in assay [9].

On to PPME1 (UniProt Q9Y570), for which the log2 fold change in assay [2] is -0.042; in assay [3] it was 0.026; in assay [10] it was 0.104; in assay [4], -0.012; in assay [8], -0.043.

Regarding PTMA isoform 2 (UniProt P06454), the log2 fold change in assay [3] is -0.09.

As to PEX2 (UniProt P28328), the log2 fold change in [1] is 0.079; in assay [2] it was -0.047; in assay [3], 0.174; in [4], 0.024; in assay [5], 0.052; in assay [6], 0.011. In addition, the log2 fold change in assay [7] was 0.024; in [8], -0.086; in assay [9], 0.036.

As for NA (UniProt Q4G0T1), the log2 fold change is 0.032 in assay [5]; 0.022 in [6]; 0.026 in [7]; -0.033 in [8]; 0.129 in assay [9].

As to PRG4 (UniProt Q92954), the log2 fold change in [2] was -0.038; in assay [3], 0.332; in assay [4], 0.054; in [5] it was -0.03; in assay [6] it was -0.179; in [7], 0.229. In addition, the log2 fold change is 0.009 in assay [8] and -0.02 in [9].

As to PLXND1 (UniProt Q9Y4D7), the log2 fold change in [3] is 0.045; in assay [5], -0.214; in assay [8], 0.018; in [9] it was 0.012.

With PMS1 (UniProt P54277), the log2 fold change is 0.037 in assay [1]; 0.193 in [3]; 0.019 in [10]; -0.028 in [5]; -0.01 in [6]; -0.051 in assay [7]. Also, the values for the log2 fold change in [8] and in assay [9] were 0.016 and -0.002, respectively.

As for PTK2 isoform 2 (UniProt Q05397), the log2 fold change in assay [2] is -0.101; in assay [3], 0.05; in assay [10], -0.076; in assay [4], -0.387; in assay [8] it was -0.063.

As for PPP1R11 (UniProt O60927), the log2 fold change in assay [2] was 0.069; in assay [3], -0.04; in assay [10], 0.153; in assay [4], 0.046; in [5], -0.101; in assay [6], 0.16. Further, the log2 fold change was -0.067 in assay [7], -0.05 in assay [8] and 0.001 in [9].

PIAS2 (UniProt O75928): the log2 fold change in assay [1] is -0.263; in assay [10] it was -0.026; in [5] it was 0.003; in assay [8] it was 0.044; in assay [9] it was -0.033.

Regarding PECR (UniProt Q9BY49), in assay [10], the log2 fold change was 0.023.
